Source: PubChem (National Center for Advancing Translational Sciences (NCATS))
Shown are actives, neighbours in structure and some others; about 6.7% of the full set was active somewhere.
PINK1 expr mod = PINK1 expression modulation | hit rate 0.2% among 410,000 | Potency, µM (titrated, usually from 76.6 µM), for inactives: top-dose activation (PINK1 increase), most hits filed as activators | AID 624263 | PINK1 immunofluorescence, high-content cytometry, 24 h; active = well fitted activation curve with a large enough effect; inconclusive = small, poorly fitted or top-dose-only effect; cell line not stated here; note: % of control where 0% means no effect; nearly all actives have a fitted effect of over 65% in size
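Readout is PINK1 immunofluorescence, quantified alongside mitochondrial, cell and nuclear markers by laser-scanning microplate cytometry. Cells from a stable line were exposed to compound titrations (5 concentrations) for 24 hours, with CCCP controls.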
MCF10A rerep = DNA re-replication induction in MCF 10a cells; AID 624296; hit rate 2.9% among 350,000; MCF 10A DNA re-replication, Hoechst nuclear intensity, 48 h; Potency, µM (series often up to 46.1 µM), without a hit: top-dose activity, positive = re-replication, hits mostly activators; note: % of control where 0% means no effect; nearly all actives have a fitted effect of over 50% in size
SW480 rerep = induces DNA re-replication in SW480 colon adenocarcinoma cells | hit rate 1.8% among 340,000 | SW480 DNA re-replication, Hoechst DNA content imaging, 48 h | Potency, µM (titrated, usually from 46.1 µM), without a hit: top-dose re-replication activation, usual class: activators; note: % of control where 0% means no effect; nearly all actives have a fitted effect of over 55% in size
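First, 250 cells per well were seeded. Next, compound or vehicle (23 nL) was pinned in, plates sat 48 hr at 37 C. Finally Hoechst was added for 40 min before fluorescence scanning.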
KB-V1 cytotox = KB-V1 MDR subline cytotoxicity. KB-V1 MDR cells viability, CellTiter-Glo, 72 h. hit rate 3.4% among 400,000. Potency, µM (doses to about 46.1 µM), most hits filed as cytotoxic; note: % is set by controls: 0 for no effect and ±100 for the full control effect; nearly all actives have a fitted effect of over 60% in size
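Potencies derive from concentration-effect curves fitted to normalized luminescence (CellTiter-Glo) of KB-V1 cells treated for 72 h at 37 degrees C in phenol-red-free DMEM containing 10% FBS.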
KB-3-1 cytotox = KB-3-1 parental cell cytotoxicity | KB-3-1 viability, CellTiter-Glo ATP luminescence, 72 h | Potency, µM (doses to about 46.1 µM), usual class: cytotoxic | hit rate 1.4% among 400,000; note: % is set by controls: 0 for no effect and ±100 for the full control effect; nearly all actives have a fitted effect of over 60% in size
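Cytotoxicity measured as CellTiter-Glo luminescence after 72 h at 37 C. Compound titrations were pinned onto drug-naive KB-3-1 parental adenocarcinoma cells grown in DMEM with 10% FBS, and normalized data fitted to concentration-response curves.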
* marks the source's active call; other numbers are inactive results; i = inactive; ? = inconclusive; · = no result given; ! = a repeat was not active; [ ] = dose if it differs, or a comment. Unless noted, calls come from the whole dose curve; as a rule, active = well fitted curve in the direction sought with a large enough effect; inconclusive = small, poorly fitted or top-dose-only effect, or another doubt; inactive = no such curve, though single readings can be large; an effect the other way counts as inactive or inconclusive. Potency is the fitted concentration of half-maximal effect.

SMILES	PINK1 expr mod	MCF10A rerep	SW480 rerep	KB-V1 cytotox	KB-3-1 cytotox
Cc1cc(C)nc(NC(N)=NCCc2ccccc2)n1	6%	18µM*	16µM*	i	5.2µM*
CC(C)CC(c1nnnn1CC1CCCO1)N1CCN(c2cccc(Cl)c2)CC1 (configuration not stated)	6%	?	?	i	?
CC[C@H](C)C1OC(=O)[C@@H](C)[C@@H](CC)NC(=O)[C@H](C)N(C)C(=O)C(C)(C)C(=O)C(C)NC(=O)[C@H](Cc2ccc(OC)cc2)N(C)C(=O)[C@H](C(C)C)N(C)C(=O)CNC(=O)[C@H](CC(C)C)N(C)C(=O)CNC1=O (some centres not stated)	?	·	·	i	0.21µM*
C/C(CC(=O)Nc1ccc(OCc2ccccc2)cc1)=N\NC(=O)C(=O)Nc1ccc(C)c(Cl)c1	-2%	10µM*	21%	i	?
Cc1noc(C)c1-c1csc(N2CCC(C(N)=O)CC2)n1	2%	1%	-9%	i	i
Cc1ccc(-n2c(SCc3nc(-c4ccc(Cl)cc4)no3)nnc2-c2ccncc2)cc1	0%	·	·	i	i
COc1ccccc1-c1noc2c1C(=O)N(Cc1cn(C3CCCC3)nn1)CC2	0%	·	·	i	i
O=C(NC(Cc1c[nH]c2ccccc12)C(=O)O)c1cccc(S(=O)(=O)N2CCCCC2)c1 (configuration not stated)	0%	·	·	i	i
CC1CCC(NC(=O)C(NS(=O)(=O)c2ccc(Br)cc2)C(C)C)CC1 (configuration not stated)	6%	·	·	i	i
O=C(CN(C1CCCCC1)S(=O)(=O)c1ccc(F)cc1)NCC1CCCO1 (configuration not stated)	-1%	?	1.2µM*	?	4.6µM*
CCOC(=O)Nc1cccc2ccccc12	-7%[38.3 µM]	-4%	-2%	i	i
O=C(C1CCC(Cn2c(=S)[nH]c3ccccc3c2=O)CC1)N1CCOCC1 (configuration not stated)	0%[38.3 µM]	-1%	-7%	23µM*	?
CCSc1nc2c(c(=O)[nH]c(=O)n2C)n1C/C=C(/C)Cl	3%	6%	0%	i	i
CC(C)(C)S(=O)N1Cc2cc(CO)cc(CCO)c2[C@H]1CCO (some centres not stated)	0%	-2%	-20%	i	i
Cc1c(Cc2ccccc2)c(=O)oc2c(CN(C)C)c(O)c(Cl)cc12	-1%[38.3 µM]	18µM*	-6%	9.2µM*	?
C[C@H]1CN([C@@H](C)CO)C(=O)Cc2cc(NC(=O)CCC(F)(F)F)ccc2O[C@H]1CN(C)S(=O)(=O)c1ccc(F)cc1	7%	15µM*	?	i	5.2µM*
Nc1[nH]n2c(=O)c3c(nc2c1N=Nc1ccccc1)CCCC3	-2%	?	12%	13µM*	12µM*
COc1ccc(-c2csc(=Nc3ccccc3)n2CCO)cc1	0%	?	-6%	7.3µM*	12µM*
Cc1cc(C)c2c3c(sc2n1)C(c1cccc(F)c1)C(C#N)=C(N)O3 (configuration not stated)	4%[38.3 µM]	8.2µM*	18µM*	?	i
CCNC(=O)/C(C#N)=C/c1c(N2CCN(C)CC2)nc2c(C)cccn2c1=O	-1%	-14%	?	i	i
CCOCCCNC(=O)c1ccc2c(c1)N=C(CC)c1cc(Br)ccc1S2	1%	?	1.8µM*	0.52µM*	1µM*
CC(=O)Nc1ccc(-c2ccnc3c2CC(C(=O)Nc2ccc(C(C)C)cc2)O3)cc1 (configuration not stated)	1%	·	·	?	i
COc1ccccc1C(=O)Nc1nnc(SCC(=O)Nc2ccc3c(c2)oc2ccccc23)s1	16%	3%	0%	18µM*	i
CCOCCCNC(=O)c1c(N)n(-c2ccc(S(N)(=O)=O)cc2)c2nc3ccccc3nc12	4%	?	?	i	i
COc1ccc(NCc2ccccc2[N+](=O)[O-])cc1OC	-1%	?	19%	21µM*	i
O=S(=O)(/C=C/c1ccccc1)N1CCC(n2c(C3CCCO3)nc3cccnc32)CC1 (configuration not stated)	0%	·	·	·	·
CCOc1ccccc1N(CC(=O)N1CCN(Cc2ccccc2)CC1)S(=O)(=O)c1ccccc1	2%	·	·	?	?
CCOC(=O)C#CC(CCc1ccccc1)OS(N)(=O)=O (configuration not stated)	2%	5.2µM*	-2%	i	i
C=CCN(c1ccccc1)S(=O)(=O)c1cccc(C(=O)Nc2cc(C)ccn2)c1	-1%	19%	?	?	?
